Measurements published in the supplement of paper PMC10811239.

What was measured:
[1] = tested on: LEGO organoid PTCC (PTEN-/-; TP53-/-; CDKN2A-/-; CDKN2B-/-); experiment: bioluminescence (viable cell) signal fold change after vs before treatment, normalised to DMSO (ratio); higher = more tumour cell growth / less inhibition; conditions: 10 µM; treatment time 6 days
Protocol: (§1)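 Luc2-labelled iPSC-derived glioblastoma-like organoids (LEGOs, genotypes PT = PTEN-/-;TP53-/-, PTCC = plus CDKN2A/B-/-, PTN = plus NF1-/-) were treated with 10 uM drug for 6 days (applied every other day) at 37 C. Bioluminescence imaging was done before treatment and 2 days after the last dose. BLI signals were normalised to the DMSO control on the same day and then to the pre-treatment signal (N=3).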

[2] = tested on: LEGO organoid PTN (PTEN-/-; TP53-/-; NF1-/-); experiment: as above; conditions: 10 µM; treatment time 6 days
Protocol: as §1

Compound | bioluminescence [1] | bioluminescence [2]
O.O.O.O.[Li][O]C(=O)CC(O)(CC(=O)[O][Li])C(=O)[O][Li] [Lithium citrate tetrahydrate] | 0.787 | 1.25
Cc1cc2c(s1)Nc1ccccc1N=C2N1CCN(C)CC1 [Olanzapine] | 0.712 | 1.81
COc1cc(Nc2c(C#N)cnc3cc(OCCCN4CCN(C)CC4)c(OC)cc23)c(Cl)cc1Cl [Bosutinib] | 0.731 | 0.669
CCCN(CCC)CCc1cccc2c1CC(=O)N2.Cl [Ropinirole hydrochloride] | 1.02 | 0.313
CC(C)c1nc(CN(C)C(=O)N[C@H](C(=O)N[C@@H](Cc2ccccc2)C[C@H](O)[C@H](Cc2ccccc2)NC(=O)OCc2cncs2)C(C)C)cs1 [Ritonavir] | 2 | 1.83
CCOc1nc2cccc(C(=O)OC(C)OC(=O)OC3CCCCC3)c2n1Cc1ccc(-c2ccccc2-c2nn[nH]n2)cc1 (stereo not drawn) [Candesartan Cilexetil] | 1.17 | 1.04
Cn1c(=O)c2[nH]cnc2n(C)c1=O [Theophylline] | 1.2 | 2.42
CCC1=C[C@@H]2CN(C1)Cc1c([nH]c3ccccc13)[C@@](C(=O)OC)(c1cc3c(cc1OC)N(C)[C@H]1[C@@](O)(C(=O)OC)[C@H](OC(C)=O)[C@]4(CC)C=CCN5CC[C@]31[C@@H]54)C2.O=C(O)[C@H](O)[C@@H](O)C(=O)O.O=C(O)[C@H](O)[C@@H](O)C(=O)O [Vinorelbine Tartrate] | 1.06 | 0.805
CN1C(=O)OC(C)(C)C1=O [Trimethadione] | 1.38 | 0.909
